# Measurements as given in ChEMBL document CHEMBL3988442, “University of Dundee, Small-Polar-MMV Screening Library” (2021).
# Among all 48,000 compounds or so, about 13,000 (27%) showed an effect of 50% or more. Some of the results follow.
# Test system: Wolbachia pipientis
# Test: Anti-Wolbachia Cell-Based Screen
# Assay type: functional
# Parameters: scale not given: in the data most compounds retested in dose-response had high values
# Details: 5 µM
row,Compound,Percent Effect
1,Cc1cc(C)n(NC(=O)c2ccccc2C)c(=O)c1,92.68%
2,COc1ccc(C(=O)N2C[C@@H](O)[C@H](NCc3cnc(C)cn3)C2)cc1,111.7%
3,COc1ccc(CC(=O)N2C[C@@H]3COC[C@]3(CN(C)C)C2)cc1.O=C(O)C(F)(F)F,1.592%
4,CNC(=O)CNC(=O)c1ccc(-c2scnc2C)nc1,75.09%
5,NC(=O)C(NC(=O)COC1CCCC1)c1ccccc1 (configuration not stated),-1.81%
6,CC(C)CN(Cc1nnc(-c2ccco2)o1)CC(C)C,-6.92%
7,CC1(C)CC(N(Cc2ccccc2)Cc2c[nH]cn2)CC(C)(C)N1.O=C(O)CC(O)(CC(=O)O)C(=O)O,113.6%
8,Cc1cc(NC(=O)C(C)N2CCCN(c3nccs3)CC2)on1 (configuration not stated),-9.765%
9,CCC[C@@H]1CN(Cc2nnc(-c3cccc(F)c3)o2)C[C@H]1NC(C)=O,-4.818%
10,Cc1cccc(S(=O)(=O)NCc2cccc(CS(C)(=O)=O)c2)c1,-26.55%
11,CCc1nnc2n1CCN(Cc1csc(-c3ccccc3)n1)C2,-8.809%
12,Cc1cc(C(F)(F)F)nc(CCNC(C)Cn2nc(C)cc2C)n1 (configuration not stated),119.2%
13,Cc1cc(NC(=O)C(C)Nc2ccn(Cc3ccccn3)n2)on1 (configuration not stated),-74.41%
14,Cn1ccc(C(=O)N2CCC3(CC2)CC(Nc2cnccn2)CO3)n1 (configuration not stated),103.2%
15,N#Cc1ccc(S(=O)(=O)Nc2ccc(N3CCOCC3)cn2)cc1,1.293%
16,c1cncc(OCc2noc3c2CN(Cc2ccoc2)CC3)c1,7.434%
17,CCOc1ccc(OCC)c(NCc2cc(C)on2)c1,-0.4612%
18,FC1(F)CCN(Cc2cccnc2)CC12CCN(c1cnccn1)C2.O=C(O)C(F)(F)F.O=C(O)C(F)(F)F.O=C(O)C(F)(F)F (configuration not stated),109.7%
19,Cc1cnc(C(=O)N(C)Cc2nc(-c3ccccn3)no2)cn1,-1.871%
20,Cc1cnn(CC2CCCCN2Cc2nc(N)c3ccccc3n2)c1 (configuration not stated),-1.986%
21,C[S+]([O-])c1cccc(NC(=O)N(CCC#N)Cc2ccccn2)c1 (configuration not stated),-5.424%
22,CC(NC(=O)N1CCC(OCc2ccccc2)CC1)c1nncn1C (configuration not stated),-3.035%
23,Cc1ccc(C(=O)N2CCO[C@H]3[C@@H](OCc4ccccn4)CC[C@@H]32)o1.O=C(O)C(F)(F)F,-5.404%
24,Cc1nccn1CCC(=O)N1CCC2(CCC(=O)N(CC3CC3)C2)CC1,117.2%

row,Compound,Percent Effect
1,CCN(CC)c1ccc(NS(=O)(=O)c2cnn(CC)c2)cn1,-19.91%
2,Cn1ccnc1CN1CCN(CCOc2ccccc2C#N)CC1,-0.4037%
3,Cc1nc(COCc2nc3c(o2)CN(C(=O)c2ccc[nH]2)C3)cs1.O=C(O)C(F)(F)F,-0.815%
4,Cc1noc(C)c1CS(=O)(=O)Cc1nc(C2CC2)no1,-5.953%
5,CC(C)NC(=O)N1CCc2ncnc(-c3ccncc3)c2CC1.O=C(O)C(F)(F)F,129.4%
6,O=C(NC1CC1)[C@H]1C[C@H]2OCC[C@H]2N(Cc2ccc(F)cc2)C1.O=C(O)C(F)(F)F,-3.794%
7,Cl.Cl.NCC(=O)N1CCCC(c2cncc(Nc3ncccn3)n2)C1 (configuration not stated),-7.502%
8,Cc1cccc(C2(NC(=O)CCN3C(=O)CCC3=O)CCCC2)c1,-3.276%
9,CCOc1ccc(CN2CC[C@](C)(O)C(C)(C)C2)cn1,-8.073%
10,CO[C@H]1CN(C(=O)c2ccc(C)o2)[C@@H]2CCCO[C@H]12,2.722%
11,Cc1ccccc1C1(CNC(=O)N2CCC(CC(N)=O)CC2)CC1,-8.106%
12,COCC(=O)NC[C@]12COC[C@H]1CN(Cc1ccc3c(c1)OCO3)C2.O=C(O)C(F)(F)F,110%
13,Cc1nnc(CN2CCOC(c3ccc(Cl)cc3)C2)o1 (configuration not stated),-9.345%
14,CO[C@@H]1CCN(C(=O)Cc2cccc(F)c2)[C@H]1Cc1cccnc1.O=C(O)C(F)(F)F,114.6%
15,O=C(CCc1nc(-c2cccnc2)no1)N(CC1CCOC1)C1CC1 (configuration not stated),-0.4889%
16,CC1CN(C)CCN1C(=O)c1ccn(-c2ccccc2Cl)n1 (configuration not stated),97.32%
17,CCCS(=O)(=O)N1CCN(c2ccnc(N3CCCC3)n2)CC1,2.468%
18,CC(CNc1nccc(C(C)C)n1)Oc1cccnc1 (configuration not stated),15.19%
19,O=C(c1ccccc1)N1CCN(C2CCc3ccc(F)cc32)CC1 (configuration not stated),-8.707%
20,O=C(O)C(F)(F)F.O=C(O)C(F)(F)F.c1cnc(N2C[C@H]3CCN(CCN4CCCC4)C[C@H]3C2)cn1,87.36%
21,CCCS(=O)(=O)NC(C)C(=O)NCc1ccc(N2CCCC2)nc1 (configuration not stated),3.443%
22,CCSCCn1c(=O)n(Cc2ccc(F)cc2)c2ncc(C(=O)O)cc21,-21.36%
23,O=C(N[C@@H]1CN(c2ncccn2)C[C@@H]2CCCO[C@@H]21)c1cccnc1.O=C(O)C(F)(F)F.O=C(O)C(F)(F)F,-5.975%
24,CN(C)Cc1cc(=O)n2c(n1)CN(C(=O)Cc1ccsc1)CCC2.O=C(O)C(F)(F)F,-8.762%

row,Compound,Percent Effect
1,COC(=O)NCc1ccc(NC(=O)CC2=CCCCC2)cc1,-4.854%
2,CCOc1cccc(C(=O)Nc2ccncc2)c1,88.42%
3,N#Cc1cnn(C(=O)CCCOc2ccccc2Cl)c1N,5.085%
4,COC(=O)C(c1cc(F)ccc1F)N(C)C(=O)c1cnc(C)cn1 (configuration not stated),103%
5,Cc1nnc(C[C@@H]2COC[C@H]3CN(C(=O)C4=CCCC4)C[C@@H]23)o1,-9.93%
6,O=C1CO[C@H]2CN(Cc3c[nH]c4ccccc34)C[C@H]2N1,5.983%
7,O=C(NCCSC1CCCC1)c1c(F)cccc1F,10.15%
8,CCN1CCCC(O)(CNCc2ccncc2)C1 (configuration not stated),6.912%
9,Cn1ncc2c1C(COCC1CC1)CN(Cc1ccco1)C2 (configuration not stated),-0.8913%
10,COCCC1(CO)CCCN(C(=O)c2cccnc2O)C1 (configuration not stated),1.104%
11,CN1CC(C(=O)N(C)Cc2cc(-c3cccnc3)no2)NC1=O (configuration not stated),-3.484%
12,CNc1nc(C2CCCCN2C(=O)C(C)(C)OC)nc2c1CN(C)CC2 (configuration not stated),100.3%
13,Cc1ccc(CNCc2cc(Br)c3c(c2)OCO3)cc1,-32.56%
14,Cn1cc(-c2csc(CN3CCOCC3)n2)cn1,-11.66%
15,O=C1CC(c2ccc(F)cc2)c2cnn(C3CCCC3)c2N1 (configuration not stated),-2.721%
16,COc1ccccc1NC(=O)CSC1CCc2ccccc2NC1=O (configuration not stated),14.42%
17,CN(C)c1cnn(Cc2nc3ccccc3n2C)c(=O)c1,116.1%
18,CCC(CO)N(Cc1ccsc1)CC1CC1 (configuration not stated),-8.901%
19,CC(C)N(C(=O)Cn1nc2n(c1=O)CCCCC2)C1CCC1,81.53%
20,CC(C)(C)c1cnc(CN2CCN(c3ncccn3)CC2)o1,-4.757%
21,CC(C)c1nccn1C(C)C(=O)N1CCN(c2cnccn2)CC1 (configuration not stated),8.025%
22,Fc1ccccc1C(CNc1ccncn1)N1CCCC1 (configuration not stated),123.2%
23,CCc1cnc(N2CC[C@@H]3CN(C(C)=O)CCO[C@@H]3C2)nc1,6.886%
24,Nc1ccc(CC2COc3ccccc3C2)cn1 (configuration not stated),18.77%
